# “And” between values parts separate entries of the source, which are not always exact repeats. Equal entries are not always repeated. Results filed as inconclusive are left out. Where a call stands in place of a potency, no number is given. Some compounds were tested as several samples or in several runs, with calls that do not always agree. The source made the active and inactive calls. The call rests on the fitted dose curve; in most records, active means well fitted inhibition curve with a large enough effect in the repeat runs; inconclusive means weak or mixed curves; inactive means no such curve, though single readings can be large or run the other way.
# Molecular target: Cytochrome P450 3A4 (Homo sapiens) (UniProt P08684)
# Assay: Cytochrome P450 Family 3 Subfamily A Member 4 (CYP3A4) small molecule antagonists: luciferase reporter qHTS assay (AID 1671201); further: nearly all actives have a fitted effect of over 50% in size
# Details: P450-Glo CYP3A4 enzyme, luciferin luminescence, 1 h; series mostly up to 115 µM
# From the text: National Center for Advancing Translational Sciences [NCATS]
# U.S. Environmental Protection Agency [EPA]
# National Institutes of Environmental Health Sciences [NIEHS]
# National Toxicology Program [NTP]
# U.S. Food and Drug Administration [FDA]
# Cytochrome P450 (CYP) enzymes are membrane-bound hemeproteins that play a key role in metabolism of drugs and xenobiotics. Evaluation of the effect of chemicals on CYP isozymes is useful to minimize the adverse drug reactions and toxicities in drug development process. Tox21 chemicals were tested for their effect on CYP enzyme activities by using P450-Glo (TM) screening systems (Promega Corporation, Madison, WI). These systems provide a luminescent method containing proluciferin substrates and are converted to luciferin products by CYP isozymes. The luciferin products formed are detected with a luciferin detection reagent, and the amount of light produced is proportional to CYP activity. P450-Glo (TM) CYP3A4 screening system (Catalog. No. V9910) was used to detect the compounds that interfere in CYP3A4 activity. The positive control compound used for CYP3A4 assay is ketoconazole (Sigma-Aldrich, St. Louis, MO).
# Tox21 Assay Protocol Summary:
# Two ul of enzyme-substrate mix was dispensed into medium binding white/solid 1536-well plates (Greiner Bio-One North America Inc., Monroe, NC) using a BioRaptr Flying Reagent Dispenser (FRD, Beckman Coulter, Brea, CA). Compounds dissolved in DMSO and positive control (ketoconazole) were transferred to the assay plates at 23 nl using a Pintool station (Wako, San Diego, CA). The assay plates were incubated at room temperature for 10 min. Then 2 ul of NADPH regeneration solution was added to each well of the assay plates using an FRD and incubated at room temperature for 1 h. The reaction was stopped by adding 4 ul of detection reagent using an FRD and after 20 min incubation at room temperature the luminescence signal was measured using a ViewLux plate reader (Perkin Elmer, Shelton, CT). Data were expressed as relative luminescence units.
# Potency means the concentration at half of the fitted maximal effect.
# Chain of Cytochrome P450 3A4 (Homo sapiens) (P08684 whole entry, looked up): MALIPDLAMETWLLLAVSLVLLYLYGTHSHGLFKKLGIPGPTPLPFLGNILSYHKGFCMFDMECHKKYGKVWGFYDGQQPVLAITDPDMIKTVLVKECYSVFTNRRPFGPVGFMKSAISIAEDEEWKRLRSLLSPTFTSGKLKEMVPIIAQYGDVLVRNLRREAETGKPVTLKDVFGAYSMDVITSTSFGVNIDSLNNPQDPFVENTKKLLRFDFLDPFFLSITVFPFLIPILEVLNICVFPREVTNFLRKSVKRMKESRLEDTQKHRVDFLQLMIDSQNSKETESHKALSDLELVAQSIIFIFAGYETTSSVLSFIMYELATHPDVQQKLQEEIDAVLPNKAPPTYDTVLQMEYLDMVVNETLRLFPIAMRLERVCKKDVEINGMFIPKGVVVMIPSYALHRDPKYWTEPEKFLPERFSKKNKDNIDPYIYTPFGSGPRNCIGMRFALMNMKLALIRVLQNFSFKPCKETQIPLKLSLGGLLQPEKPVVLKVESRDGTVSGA
SMILES,Potency,"activity change, negative = inhibition"
COC(=O)OC,inactive,–
CCCCCNCCCCC,inactive,–
O=C(O)Cc1c[nH]c2ccccc12,inactive,–
C=CC(C)(C)C,inactive,–
Cc1ccc(C)c(S(=O)(=O)O)c1,inactive,–
O=[N+]([O-])c1cc(C(F)(F)F)ccc1Cl,inactive,–
Oc1ccc(Cc2ccccc2O)cc1,inactive,–
CC1(C)C(=O)N(Cl)C(=O)N1Cl,inactive,–
CCCCCCCCC(=O)O,inactive,–
Cc1ccncc1,inactive,–
C[n+]1ccn(CCO)c1,inactive,–
CCCCC(=O)O,inactive,–
CC(=O)C(C)C,inactive,–
Cc1cc(CC(=O)O)n(C)c1C(=O)c1ccc(Cl)cc1,inactive,–
C=CC(=O)NCOCCCC,inactive,–
Cc1ncc(CO)c(CO)c1O,inactive,–
CC(C)=CCC/C(C)=C/C=O,inactive and 35.6 µM (active),–
CCn1cc(C(=O)O)c(=O)c2cc3c(cc21)OCO3,–,-0.272% [at 23.6 µM] (inactive)
CC(=O)c1nccs1,inactive,–
Brc1ccc(Oc2ccc(Br)cc2)cc1,inactive,–

SMILES,Potency,"activity change, negative = inhibition"
CCCCCC(C)=O,inactive,–
O=C1O[C@H]([C@H](O)CO)C(O)=C1O,inactive,–
CO[Si](CCCNCCN)(OC)OC,inactive,–
OCC(O)CS (stereo not given),inactive,–
Cc1ccc(Cl)cc1,inactive,–
CCCCCCC(=O)O,inactive,–
CCCOC(=O)NCCCN(C)C,inactive,–
CCCN(CCC)C(=O)SCC,inactive,–
NC(N)=S,inactive,–
Cc1cccc(C)c1[N+](=O)[O-],inactive,–
CC(O)CNCC(C)O (stereo not given),31.9 µM (active) and inactive,–
COc1ccccc1[N+](=O)[O-],inactive,–
CN1CCCC1=O,inactive,–
CC(=O)OC(C)(C)C1CC=C(C)CC1 (stereo not given),inactive and 31.7 µM (active),–
OC[C@H]1O[C@@H](Oc2ccc(O)cc2)[C@H](O)[C@@H](O)[C@@H]1O,inactive,–
COc1ccc(N)c(OC)c1,3.84 µM (active) and 11.3 µM (active),–
COC(=O)/C=C\C(=O)OC,inactive,–
CCc1cccc(CC)c1N,inactive,–
C1CCCNCC1,inactive,–
CC(=O)OC/C=C(\C)CCC=C(C)C,inactive and 31.7 µM (active),–

# — PubChem BioAssay (Tox21)
